Experimental data reported in PubChem BioAssay AID1159580 (chemical genetic matrix, 2015).
Out of some 5,500 compounds screened, about 2,000 (36%) were called active. Roughly 18% stayed inconclusive and do not appear here. No stated cut-off is given here; in the data, active means normalized growth mostly below about 0.91 (no sharp cut-off); inconclusive means no clear call, values can overlap the other calls; inactive means mostly above about 0.92. This is one part of the list.

Assay: chemical genetic growth profiling, strain panel (AID 1159580);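 further: tested at 20 µM; growth read once vehicle control cultures reached saturation at 30 °C; 1 = growth at the plate median or of vehicle wells; lower values mean less growth of the strain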
Settings: growth OD
[1] = S. cerevisiae deletion strains, locus YAL013W, strain DEP1, active compounds read low
[2] = S. cerevisiae deletion strains, locus YGR229C, strain SMI1, active compounds read low
[3] = S. cerevisiae deletion strains, locus YMR263W, strain SAP30, active compounds read low
[4] = S. cerevisiae deletion strains, locus YMR307W, strain GAS1, active compounds read low
[5] = S. cerevisiae deletion strains, locus YNL128W, strain TEP1, active compounds read low
[6] = S. cerevisiae deletion strains, locus YPL241C, strain CIN2, active compounds read low

Measured: normalized growth

CC(C)(C)NC[C@H](O)COc1nsnc1N1CCOCC1
inactive: [1] 1.01 | S. cerevisiae deletion strains, locus YAL040C, strain CLN3, active compounds read low 1.03 | S. cerevisiae deletion strains, locus YCL061C, strain MRC1 (second series), active compounds read low 1 | S. cerevisiae deletion strains, locus YDR363W, strain ESC2, active compounds read low 0.989 | S. cerevisiae deletion strains, locus YER002W, strain NOP16, active compounds read low 0.998 | [2] 1.03 | [3] 0.993 | [4] 0.992 | [5] 0.995 | S. cerevisiae deletion strains, locus YNL175C, strain NOP13, active compounds read low 0.997 | S. cerevisiae deletion strains, locus YNL197C, strain WHI3, active compounds read low 0.99 | S. cerevisiae deletion strains, locus YNL224C, strain SQS1, active compounds read low 0.988 | S. cerevisiae deletion strains, locus YOR083W, strain WHI5 (second series), active compounds read low 0.996 | [6] 1

CCS(=O)CCSP(=O)(OC)OC (stereo not given)
inactive: [1] 1.01 | S. cerevisiae deletion strains, locus YBR021W, strain FUR4, active compounds read low 1 | S. cerevisiae deletion strains, locus YBR229C, strain ROT2, active compounds read low 1.02 | S. cerevisiae deletion strains, locus YCL029C, strain bik1, active compounds read low 1 | S. cerevisiae deletion strains, locus YDL035C, strain GPR1, active compounds read low 1.01 | S. cerevisiae deletion strains, locus YDL074C, strain BRE1, active compounds read low 0.998 | S. cerevisiae deletion strains, locus YDL101C, strain DUN1, active compounds read low 1.01 | S. cerevisiae deletion strains, locus YDL134C, strain PPH21, active compounds read low 1.01 | S. cerevisiae deletion strains, locus YDL185W, strain tfp1, active compounds read low 1.01 | S. cerevisiae deletion strains, locus YDL192W, strain arf1, active compounds read low 1 | S. cerevisiae deletion strains, locus YDR101C, strain arx1, active compounds read low 1 | S. cerevisiae deletion strains, locus YDR150W, strain NUM1, active compounds read low 1.01 | S. cerevisiae deletion strains, locus YDR162C, strain NBP2, active compounds read low 1.03 | S. cerevisiae deletion strains, locus YDR318W, strain mcm21, active compounds read low 1.01 | S. cerevisiae deletion strains, locus YDR388W, active compounds read low 1.01 | S. cerevisiae deletion strains, locus YDR502C, strain sam2, active compounds read low 0.995 | S. cerevisiae deletion strains, locus YEL061C, strain CIN8, active compounds read low 1.02 | S. cerevisiae deletion strains, locus YER110C, active compounds read low 1.01 | S. cerevisiae deletion strains, locus YER155C, strain BEM2, active compounds read low 1.02 | S. cerevisiae deletion strains, locus YER167W, strain BCK2, active compounds read low 1.02 | S. cerevisiae deletion strains, locus YGL078C, strain dbp3, active compounds read low 1.01 | S. cerevisiae deletion strains, locus YGL086W, strain mad1, active compounds read low 1 | S. cerevisiae deletion strains, locus YGL248W, strain PDE1, active compounds read low 1.01 | S. cerevisiae deletion strains, locus YGR078C, strain PAC10, active compounds read low 1.02 | S. cerevisiae deletion strains, locus YGR135W, strain pre9, active compounds read low 1.01 | [2] 0.999 | S. cerevisiae deletion strains, locus YGR252W, strain gcn5, active compounds read low 0.945 | S. cerevisiae deletion strains, locus YHR030C, strain SLT2, active compounds read low 1 | S. cerevisiae deletion strains, locus YHR079C, strain IRE1 (second series), active compounds read low 1.01 | S. cerevisiae deletion strains, locus YHR094C, strain hxt1, active compounds read low 1.01 | S. cerevisiae deletion strains, locus YHR129C, strain ARP1, active compounds read low 1.02 | S. cerevisiae deletion strains, locus YHR200W, strain rpn10, active compounds read low 1 | S. cerevisiae deletion strains, locus YIL066C, strain RNR3, active compounds read low 1.03 | S. cerevisiae deletion strains, locus YIL073C, strain SPO22, active compounds read low 1.06 | S. cerevisiae deletion strains, locus YIL125W, strain kgd1, active compounds read low 0.997 | S. cerevisiae deletion strains, locus YIR030C, strain dcg1, active compounds read low 1.01 | S. cerevisiae deletion strains, locus YJL095W, strain BCK1, active compounds read low 1.03 | S. cerevisiae deletion strains, locus YJL134W, strain LCB3, active compounds read low 1.01 | S. cerevisiae deletion strains, locus YJL168C, strain set2, active compounds read low 1 | S. cerevisiae deletion strains, locus YJL187C, strain SWE1 (second series), active compounds read low 1.02 | S. cerevisiae deletion strains, locus YJR043C, strain POL32, active compounds read low 1.02 | S. cerevisiae deletion strains, locus YJR075W, strain HOC1, active compounds read low 0.99 | S. cerevisiae deletion strains, locus YKL009W, strain mrt4, active compounds read low 0.977 | S. cerevisiae deletion strains, locus YKL068W, active compounds read low 1 | S. cerevisiae deletion strains, locus YKL085W, strain MDH1 (second series), active compounds read low 1.01 | S. cerevisiae deletion strains, locus YKL085W, strain MDH1, active compounds read low 1.01 | S. cerevisiae deletion strains, locus YKL190W, strain CNB1, active compounds read low 1.01 | S. cerevisiae deletion strains, locus YKR001C, strain vps1, active compounds read low 1 | S. cerevisiae deletion strains, locus YLR039C, strain RIC1, active compounds read low 1.04 | S. cerevisiae deletion strains, locus YLR058C, strain SHM2, active compounds read low 1.02 | S. cerevisiae deletion strains, locus YLR102C, strain apc9, active compounds read low 1 | S. cerevisiae deletion strains, locus YLR262C, strain YPT6, active compounds read low 1.02 | S. cerevisiae deletion strains, locus YLR268W, strain sec22, active compounds read low 0.999 | S. cerevisiae deletion strains, locus YLR330W, strain CHS5, active compounds read low 1.01 | S. cerevisiae deletion strains, locus YLR342W, strain FKS1 (second series), active compounds read low 1.02 | S. cerevisiae deletion strains, locus YLR371W, strain rom2, active compounds read low 0.999 | S. cerevisiae deletion strains, locus YLR418C, strain cdc73, active compounds read low 0.984 | S. cerevisiae deletion strains, locus YML016C, strain PPZ1, active compounds read low 1.01 | S. cerevisiae deletion strains, locus YML032C, strain rad52, active compounds read low 1.01 | S. cerevisiae deletion strains, locus YML124C, strain tub3, active compounds read low 1.01 | S. cerevisiae deletion strains, locus YMR078C, strain ctf18, active compounds read low 1.01 | S. cerevisiae deletion strains, locus YMR223W, strain ubp8, active compounds read low 1 | [3] 1.02 | [4] 1 | S. cerevisiae deletion strains, locus YNL067W, strain RPL9B, active compounds read low 1.01 | [5] 1.02 | S. cerevisiae deletion strains, locus YNL153C, strain GIM3, active compounds read low 1.01 | S. cerevisiae deletion strains, locus YNL233W, strain BNI4, active compounds read low 1.01 | S. cerevisiae deletion strains, locus YNL250W, strain rad50, active compounds read low 1.01 | S. cerevisiae deletion strains, locus YNL271C, strain bni1, active compounds read low 1 | S. cerevisiae deletion strains, locus YNL298W, strain CLA4, active compounds read low 1.01 | S. cerevisiae deletion strains, locus YNL307C, strain MCK1, active compounds read low 1.01 | S. cerevisiae deletion strains, locus YNL322C, strain KRE1, active compounds read low 1.01 | S. cerevisiae deletion strains, locus YNR052C, strain pop2, active compounds read low 1 | S. cerevisiae deletion strains, locus YOL006C, strain TOP1, active compounds read low 1.01 | S. cerevisiae deletion strains, locus YOL012C, strain htz1 0.877 | S. cerevisiae deletion strains, locus YOL147C, strain pex11, active compounds read low 1 | S. cerevisiae deletion strains, locus YOR061W, strain CKA2, active compounds read low 1.01 | S. cerevisiae deletion strains, locus YOR069W, strain VPS5, active compounds read low 1 | S. cerevisiae deletion strains, locus YOR136W, strain idh2, active compounds read low 1 | S. cerevisiae deletion strains, locus YOR144C, strain elg1, active compounds read low 1.01 | S. cerevisiae deletion strains, locus YOR184W, strain ser1, active compounds read low 1 | S. cerevisiae deletion strains, locus YOR316C, strain cot1, active compounds read low 1 | S. cerevisiae deletion strains, locus YPL055C, strain LGE1, active compounds read low 1.01 | [6] 1.01 | S. cerevisiae deletion strains, locus YPR119W, strain clb2, active compounds read low 1.01 | S. cerevisiae deletion strains, locus YPR141C, strain kar3, active compounds read low 0.997 | S. cerevisiae deletion strains, locus YPR163C, strain tif3, active compounds read low 1.01 | S. cerevisiae deletion strains, locus YPR167C, strain met16, active compounds read low 0.998 | S. cerevisiae deletion strains, strain wtn01, active compounds read low 0.996 | S. cerevisiae strains, strain wild type, active compounds read low 1.01
